Screens: PubChem, National Center for Advancing Translational Sciences (NCATS)
This is a sample that favours compounds with a hit; in the whole collection about 0.59% have one here.
mIDH1 inhibitor: human IDH1 R132H inhibition | O75874 | IDH1-R132H enzyme, NADPH consumption, diaphorase/resazurin fluorescence | Potency, µM (titrated, usually from 76.6 µM), hits mostly inhibitors | 390,000 tested, 0.093% active | AID 602179; further: nearly all actives have a fitted effect of over 65% in size
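IDH1-R132H (0.5 ug/mL dispensed) in pH 7.5 Tris buffer was preincubated 30 min with compound, then given a substrate mix of 0.016 mM NADPH and 2 mM alpha-KG for 80 min at room temperature; remaining NADPH was read by diaphorase/resazurin fluorescence.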
PTHR1 agonist: activates the human parathyroid hormone receptor PTHR1; 410,000 tested, 0.075% active; Q03431; HEK293 GP2 PTHR1 cells, GloSensor cAMP luminescence, 1 h; Potency, µM (top dose mostly 115 µM), usual class: activators; further: nearly all actives have a fitted effect of over 55% in size
Target sequence (Q03431 whole entry, looked up): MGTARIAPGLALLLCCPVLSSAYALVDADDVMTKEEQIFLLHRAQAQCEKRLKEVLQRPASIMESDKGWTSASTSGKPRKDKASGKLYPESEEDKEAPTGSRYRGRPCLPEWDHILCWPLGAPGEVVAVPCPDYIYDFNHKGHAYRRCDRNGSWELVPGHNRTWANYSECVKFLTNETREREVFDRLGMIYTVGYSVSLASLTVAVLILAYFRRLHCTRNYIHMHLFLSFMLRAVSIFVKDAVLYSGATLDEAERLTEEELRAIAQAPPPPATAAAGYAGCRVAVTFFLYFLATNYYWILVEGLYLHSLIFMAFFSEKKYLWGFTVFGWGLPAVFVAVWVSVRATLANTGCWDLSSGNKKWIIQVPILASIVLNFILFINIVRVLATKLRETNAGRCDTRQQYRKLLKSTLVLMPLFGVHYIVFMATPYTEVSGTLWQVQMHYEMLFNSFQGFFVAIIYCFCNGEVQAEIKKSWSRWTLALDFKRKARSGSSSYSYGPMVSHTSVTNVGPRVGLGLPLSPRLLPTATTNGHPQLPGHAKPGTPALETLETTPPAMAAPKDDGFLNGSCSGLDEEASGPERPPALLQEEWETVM
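HEK-293-derived GP2 cells expressing PTHR1 and a GloSensor cAMP reporter, 3,000/well, plated overnight, given luciferin plus IBMX (each 0.5 mM as added) for 1 h at 37 °C, then compound for 1 h at 37 °C. Luminescence was read after 15 min at room temperature.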
Vif-A3G inh: Vif-A3G binding inhibition; 410,000 tested, 0.076% active; Potency, µM (titrated, usually from 46.1 µM), usual class: inhibitors; HeLa A3G-eYFP + Vif (tagged APOBEC3G with the HIV-1 protein that degrades it), YFP fluorescence, overnight; further: nearly all actives have a fitted effect of over 60% in size
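Read-out is eYFP fluorescence (Ex 488/Em 500-530) from Vif-expressing HeLa A3G-eYFP cells; more signal means A3G escaped Vif-mediated degradation. Cells plated overnight, compound pinned in, incubated overnight at 37 deg C.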
Vif-A3F inh: Vif-A3F binding inhibition; HeLa A3F-eYFP + Vif (tagged APOBEC3F with the HIV-1 protein that degrades it), YFP fluorescence increase; AID 602313; 390,000 tested, 0.2% active; Potency, µM (titrated, usually from 46.1 µM); further: nearly all actives have a fitted effect of over 65% in size
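HeLa cells stably expressing Vif plus C-terminally eYFP-tagged A3F were seeded, incubated overnight at 37 deg C, dosed with compound, incubated overnight again at 37 deg C. Yellow fluorescence (Ex 488/Em 500-530) reported blocked Vif-mediated A3F-eYFP degradation.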
LDHA block: blocks human lactate dehydrogenase A | 480,000 tested, 0.15% active | purified LDHA, NADH/diaphorase-resazurin fluorescence; active compounds read low | activity change, % (values are at about 110 or 230 µM); in the data active means activity change below about -30%; inconclusive means mostly about -25% to -30%
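Resorufin fluorescence (ex540/em590), read at 0 and 20 min after diaphorase/resazurin addition, reports the NADH left after a 5 min room-temperature reaction of 2 nM human LDH5 with 0.06 mM NADH and 0.2 mM pyruvate.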
PINK1 expr mod: modulators of PINK1 expression; PINK1 immunofluorescence, high-content cytometry, 24 h; Potency, µM (highest dose often 76.6 µM), most hits filed as activators; 410,000 tested, 0.2% active; active means well fitted activation curve with a large enough effect; inconclusive means small, poorly fitted or top-dose-only effect; cell line not stated here; further: nearly all actives have a fitted effect of over 65% in size
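Readout is PINK1 immunofluorescence, quantified alongside mitochondrial, cell and nuclear markers by laser-scanning microplate cytometry. Cells from a stable line were exposed to compound titrations (5 concentrations) for 24 hours, with CCCP controls.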
Hits are given with their value; n = inactive; u = inconclusive; x = no result shown; ! = not confirmed by another sample. Unless noted, the call rests on the fitted dose curve; in most records, active means well fitted curve in the direction sought with a large enough effect; inconclusive means small, poorly fitted or top-dose-only effect, or another doubt; inactive means no such curve, though single readings can be large; an effect the other way counts as inactive or inconclusive.

SMILES | mIDH1 inhibitor | PTHR1 agonist | Vif-A3G inh | Vif-A3F inh | LDHA block | PINK1 expr mod
CCCCn1c(NCc2cc(C)ccc2O)nc2ccccc21 | n | n | n | n | n | 16µM
N#CC(C#N)=C1C=C2C=C(N3CCOCC3)CCC2CC1 (stereo not drawn) | n | n | n | 11µM | n | 16µM
CC1=C(C(=O)N(C(C)C)C(C)C)CC(CC(=O)NC2CCCC2)C(=O)N1Cc1ccccc1 (stereo not drawn) | n | n | n | n | n | n
N#C/C(=C/c1cc(Br)ccc1OCc1ccccc1C#N)c1ccc(F)cc1 | x | x | x | x | n | x
COc1ccc(Br)cc1CN1CCCC(C(=O)N2CCCCCC2)C1 (stereo not drawn) | n | n | n | n | -33 | n
O=C(Nc1nc(-c2ccccn2)cs1)C1CCCC1 | n | n | n | 7.1µM | n | n
Cc1cc(C)cc(NC(=O)/C=C/c2ccc([N+](=O)[O-])s2)c1 | n | n | u | 11µM | n | u
CC(C)N1CCc2c(sc(NC(=O)c3ccc4ccccc4c3)c2C(N)=O)C1 | n | n | u | u | n | n
CCN(CC)CCN(C(=O)c1ccc2c(c1)CCCC2)c1nc2ccc(F)cc2s1 | n | n | n | n | n | u
COc1cc(C2c3c(-c4ccccc4O)n[nH]c3C(=O)N2Cc2ccncc2)ccc1O (stereo not drawn) | n | n | n | n | n | n
Cc1occc1-c1nnc(SCc2cc(Cl)c3c(c2)OCCO3)n1C | x | x | x | x | n | x
N#Cc1c(-c2ccccc2)cc(-c2ccccc2)nc1SCC(=O)NCC(=O)O | n | n | n | n | -102 | n
Cc1c(C(=O)Nc2ccccc2)c2ccc(C(F)(F)F)cc2n1O | n | n | n | n | n | 45µM
CCOC(=O)c1ccc(N2C(=O)c3n[nH]c(C)c3C2c2ccc(F)cc2)cc1 (stereo not drawn) | x | x | x | x | n | x
CCOC(=O)c1ccc(N2C(=O)c3n[nH]c(-c4cccs4)c3C2c2ccc(CC)cc2)cc1 (stereo not drawn) | n | n | n | n | n | u
COc1ccc2nc(SC)c(C#N)cc2c1 | n | n | n | n | n | n
CN(C)c1ccc(C=C2SC(=S)NC2=O)cc1 | n | n | 10µM | u | n | n
CCn1c(C)[n+](CCOCC[n+]2c(C)n(CC)c3cc(Cl)c(Cl)cc32)c2cc(Cl)c(Cl)cc21 | n | n | n | n | -43 | n
O=C(Nc1ccc(O)c(-c2nc3ccccc3o2)c1)c1ccccc1Br | x | x | x | x | n | x
CCN(CC)S(=O)(=O)c1cccc(NC(=O)CN2c3cccc4cccc(c34)S2(=O)=O)c1 | x | x | x | x | n | x
CCOC(=O)N1CCc2c(sc3c2C(=O)NC(c2ccccc2)N3)C1 (stereo not drawn) | n | n | n | n | n | n
O=C(CN1C(=O)CSc2ncccc21)Nc1cccc(Cl)c1 | n | n | u | 10µM | n | n
CC1Cc2ccccc2N1C(=O)CSC1=NCCS1 (stereo not drawn) | n | n | n | n | n | 11µM
Cn1c(-c2ccccc2)c(C(=O)CCl)c2ccccc21 | n | n | n | n | n | n
O=C(CSc1nnc(-c2ccc(F)cc2)n1CC1CCCO1)Nc1ccc(CN2CCCC2)cc1 (stereo not drawn) | x | x | x | x | n | x
SMILES | mIDH1 inhibitor | PTHR1 agonist | Vif-A3G inh | Vif-A3F inh | LDHA block | PINK1 expr mod
Cc1ccc(C(=O)CCC(=O)OCC(=O)Nc2ccccc2SCC#N)cc1 | n | n | n | 12.6µM | n | n
O=C(c1ccc2c(=O)n(Cc3ccc4c(c3)OCO4)c(=S)[nH]c2c1)N1CCCCC1 | n | n | n | n | n | 14µM
COc1ccc(-c2ccc3c(c2)S(=O)(=O)c2cccc(C(=O)NCCOc4ccccc4)c2C3=O)cc1OC | n | n | 11µM | u | n | 35µM
CCn1c(CSc2nc3ccccc3[nH]2)nc2cc(C(=O)O)ccc21 | n | n | n | n | -30 | n
CCCN(Cc1ccc(OCC)cc1)Cc1cc(=O)n2ccc(C)cc2n1 | x | x | x | x | n | x
O=C(NCc1ccc(F)cc1)c1cccc2c1C(=O)c1ccc(N3CCC(Cc4ccccc4)CC3)cc1S2(=O)=O | n | n | u | 25µM | n | n
O=C(Cc1ccc(Br)cc1)Nc1ncc([N+](=O)[O-])s1 | n | n | n | n | n | 25µM
CCn1cnc2c1c(=O)n(CC(=O)Nc1ccc(N3CCCC3)cc1)c(=O)n2Cc1ccccc1 | x | x | x | x | n | x
O=C(Nc1cc(C(F)(F)F)ccc1N1CCOCC1)c1n[nH]c(=O)c2ccccc12 | 12µM | n | n | n | n | n
Cc1cc(SC(C)C(=O)N(C)C)nc2ccccc12 (stereo not drawn) | x | x | x | x | n | x
